# Several values for one entry are separate records, joined by “and”; a condition that tells them apart may be missing. Identical values can stand only once. Counter-ions that a name gives are not always drawn. Hit rate of the full screen: of about 5,800 compounds, about 620 (11%) showed activity. This is one part of a sample in which actives are shown more often than they occur. Values without a mark were called inactive.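 Rule for the calls: active = score above a cut-off or among the top three wells of a plate; in these data no inactive exceeds 0.85.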
# Tested on: primary human hepatic stellate cells (donor 1)
# Test: scaled lipid accumulation score (0 = DMSO-like, 1 = nortriptyline-like); higher = stronger HSC inactivation (lipid re-accumulation), active = hit call of the paper
# Settings: 48 h
# Experimental: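 Primary lipid accumulation screen in primary human hepatic stellate cell myofibroblasts (donor 1, passage 8) in 384-well plates. 100 nL of library compound was pin-transferred into 30 µL medium in duplicate, and cells were treated for 48 h. The 'Scaled' score combines distance from plate baseline, toxicity and reproducibility penalties, and is normalised to nortriptyline (positive) and DMSO (negative) controls on each plate. A hit is defined as scaled >0.85 or among the top 3 wells per plate.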
# [1] = library stock concentration: 1 mM
# [2] = library stock concentration: 10 mM
# [3] = library stock concentration: 3.33 mM
structure (smiles),measurement,setting,value
CC1CCN=C(N)C1 (configuration not stated) [2-Imino-4-methylpiperidine (acetate)],scaled lipid accumulation score,[1],0.011
N#C/C(=C\c1ccc(O)c(O)c1)C(=O)NCCCCc1ccccc1,scaled lipid accumulation score,[2],≤ 0
CCCCCOc1ccccc1C(O)CC#CCCCC(=O)OC (configuration not stated),scaled lipid accumulation score,[1],0.022
Br.CN1CCC[C@@H]1Cc1c[nH]c2ccc(CCS(=O)(=O)c3ccccc3)cc12 [Eletriptan hydrobromide],scaled lipid accumulation score,[2],0.912 (active)
CN1CCC[C@@H]1Cc1c[nH]c2ccc(CCS(=O)(=O)c3ccccc3)cc12 [Eletriptan HBr],scaled lipid accumulation score,[3],0.194
same,scaled lipid accumulation score,[2],0.202
CNS(=O)(=O)CCc1ccc2[nH]cc(C3CCN(C)CC3)c2c1 [Naratriptan],scaled lipid accumulation score,[3],≤ 0
same,scaled lipid accumulation score,[2],≤ 0
CNS(=O)(=O)CCc1ccc2[nH]cc(C3CCN(C)CC3)c2c1 [Naratriptan hydrochloride],scaled lipid accumulation score,[2],0.019
CN1CCC[C@@H]1Cc1c[nH]c2ccc(CCS(=O)(=O)c3ccccc3)cc12 [Eletriptan hydrobromide],scaled lipid accumulation score,[2],0.624
COC(=O)N[C@H](C(=O)N1CCC[C@H]1c1ncc(-c2ccc(-c3ccc(-c4cnc([C@@H]5CCCN5C(=O)[C@@H](NC(=O)OC)C(C)C)[nH]4)cc3)cc2)[nH]1)C(C)C [listing 1 of 2 here],scaled lipid accumulation score,[2],1.04 (active)
COC(=O)N[C@H](C(=O)N1CCC[C@H]1c1ncc(-c2ccc(-c3ccc(-c4cnc([C@@H]5CCCN5C(=O)[C@@H](NC(=O)OC)C(C)C)[nH]4)cc3)cc2)[nH]1)C(C)C [listing 2 of 2 here],scaled lipid accumulation score,[3],0.322
CCCCC[C@H](O)/C=C/[C@@H]1C2C[C@H](CCCCC(=O)O)O[C@@H]2C[C@H]1O (stereo partly drawn) [6.beta.-Prostaglandin I1],scaled lipid accumulation score,[1],0.004
CC(N)(Cc1ccc(O)c(O)c1)C(=O)O (configuration not stated),scaled lipid accumulation score,[2],≤ 0
CC(C)CN1CCC(CNCc2ccc(C#CC(C)(C)O)s2)CC1,scaled lipid accumulation score,[2],0.671 (active)
Cc1c(C)c2c(c(C)c1O)CCC(C)(CCCC(C)C(=O)O)O2 (configuration not stated),scaled lipid accumulation score,[1],≤ 0
C[C@H]1C[C@H]2[C@@H]3CCC4=CC(=O)C=C[C@]4(C)[C@H]3C(=O)C[C@]2(C)[C@@]1(O)C(=O)CO [Meprednisone],scaled lipid accumulation score,[3],0.055
same,scaled lipid accumulation score,[2],≤ 0
Cc1ccc(F)c(NC(=O)Nc2ccc(-c3cccc4[nH]nc(N)c34)cc2)c1 [listing 1 of 2 here],scaled lipid accumulation score,library stock concentration: 80 uM,0.001
same,scaled lipid accumulation score,library stock concentration: 400 uM,≤ -0.009 and ≤ -0.005
same,scaled lipid accumulation score,library stock concentration: 2 mM,0.233 and 0.419
same,scaled lipid accumulation score,[2],0.446
Cc1cc(NC(=O)Nc2ccc(N(C)C)cc2)c2cc(F)cc(F)c2n1,scaled lipid accumulation score,[3],0.007
same,scaled lipid accumulation score,[2],0.001 and ≤ -0.006
Cc1ccc(F)c(NC(=O)Nc2ccc(-c3cccc4[nH]nc(N)c34)cc2)c1 [listing 2 of 2 here],scaled lipid accumulation score,[2],1.08 (active)
Cc1ccc(F)c(NC(=O)Nc2ccc(-c3cccc4[nH]nc(N)c34)cc2)c1 [Linifanib (ABT-869)],scaled lipid accumulation score,[3],≤ 0
same,scaled lipid accumulation score,[2],≤ 0

# — the supplement of paper PMC9135407
